Among the data in PubChem BioAssay AID1053118 (Broad Institute, 2014) are outcome values, retold here.

Molecules are shown by their SMILES. Entries with a potency or affinity are not part of this list. The source made the active and inactive calls.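 Rule for the calls: active = fitted half-maximal concentration for ATP signal loss at most twice the top valid dose; inconclusive = flat curve between -70 and -30%, or an invalid fit; inactive = flat within ±30%, wrong direction, or potency past limit.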

The nature of the experiment: HepG2 cell cytotoxicity, dose response, cytotoxicity control, cherry-picks, set 5 (AID 1053118).

Turning to `C[C@H](CO)N1C[C@H](C)[C@@H](CN(C)C(=O)c2cccc(F)c2)Oc2ncc(-c3ccccc3)cc2C1=O`, the outcome was inactive.
Under `C[C@@H](O)C#Cc1ccc2c(c1)O[C@@H](CN(C)C)[C@@H](C)CN([C@@H](C)CO)S2(=O)=O` stands “inactive”; under `O=S(=O)(c1ccccc1F)N1CC[C@H]2[C@H](CO)Nc3ccc(-c4cccc(F)c4)cc3[C@H]21`, “inactive”.
For `Cc1cccc(NC(=O)c2ccc(S(=O)(=O)N3CCCCC3)cc2)n1`, the molecule was classed as inactive.
Consider `C[C@@H]1CN([C@H](C)CO)C(=O)c2cc(-c3ccccc3)cnc2O[C@H]1CN(C)C(=O)c1cccc(F)c1`, for which the molecule was called inactive.
The value for `Cc1cccc(N2CCN(S(=O)(=O)c3cn(C)cn3)CC2)c1C` was “inactive”.
The value for `CN(C)C(=O)c1ccc(-c2ccc3c(c2)[C@H]2[C@H](CCN2C(=O)c2ccc(F)cc2)[C@@H](CO)N3C)cc1` was “inactive”; that for `C[C@H](O)C#Cc1ccc2c(c1)O[C@H](CN(C)C)[C@H](C)CN([C@H](C)CO)S2(=O)=O` was “inactive”.
Under `CO[C@H]1CN(C)C(=O)c2cc(NC(=O)Nc3ccc(Cl)c(Cl)c3)ccc2OC[C@@H](C)NC[C@H]1C` stands “inactive”; under `Cc1ccc(S(=O)(=O)N2CC[C@H]3[C@H](CO)Nc4ccc(-c5cccc(C(=O)N(C)C)c5)cc4[C@H]32)cc1`, “inactive”; under `COc1ccccc1N(CC(=O)N(CC(C)C)CC(C)C)S(=O)(=O)c1cccs1`, “inactive”.
In the case of `O=C(CCNS(=O)(=O)c1cccc2nonc12)NC1CCCc2ccccc21` (centres undefined), the result was inactive.
The value for `COC(=O)C[C@@H]1CC[C@H]2[C@H](COc3ccc(NC(=O)Cc4cccs4)cc3C(=O)N2C)O1` was “inactive”.
Consider `C[C@H]1CN([C@@H](C)CO)C(=O)c2cc(-c3ccccc3)cnc2O[C@@H]1CN(C)Cc1ccccc1`, for which the call was inactive.
For `O=S(=O)(c1cccc(F)c1)N1CC[C@@H]2[C@H]1c1cc(-c3cccc(F)c3)ccc1N[C@@H]2CO`, the result was inactive.
Regarding `Cc1ccc(Nc2nnc(SCc3ccccc3)s2)cc1`, the molecule was classed as inactive.
The value for `O=C(CSc1nc2ncc(Cl)cc2[nH]1)c1c[nH]c2ccccc12` was “inactive”; that for `C=CCC[C@H](Cc1ccc(F)cc1)C(=O)OC[C@H](Cc1c[nH]c2ccccc12)NC(=O)[C@@H](CC=C)CC(=O)N[C@@H](CO)Cc1ccccc1` was “inactive”; that for `CN1c2ccc(-c3ccccc3)cc2[C@H]2[C@H](CCN2C(=O)CN2CCOCC2)[C@H]1CO` was “inactive”.
Under `C[C@H](CO)N1C[C@H](C)[C@H](CN(C)C)Oc2cc(C#C[C@@H](C)O)ccc2S1(=O)=O` stands “inactive”; under `C[C@H](O)C#Cc1ccc2c(c1)O[C@H](CN(C)C)[C@@H](C)CN([C@H](C)CO)S2(=O)=O`, “inactive”.
In the case of `CC(C)(C)c1cc(Cl)c(O)c(NC(=S)NC(=O)c2cccnc2)c1`, the result was inactive.
In the case of `CC(C)CNC(=O)c1coc(=O)c(Br)c1`, the result was inactive.
The value for `CC1CN(C(=O)c2cc3c(=O)n4ccccc4nc3n2C)CC(C)O1` (centres undefined) was “inactive”; that for `N#Cc1ccc(-c2ccc3c(c2)[C@@H]2[C@@H](CCN2S(=O)(=O)c2cccc(F)c2)[C@H](CO)N3)cc1` was “inactive”.
As for `C[C@@H]1CN([C@@H](C)CO)C(=O)c2cc(NC(=O)C3CCCCC3)ccc2O[C@H]1CN(C)Cc1ccc(-c2ccccc2)cc1`, the molecule was called inactive.
The value for `COCC(=O)Nc1ccc2c(c1)C(=O)N(C)[C@@H]1CC[C@@H](CC(=O)NCc3ccccc3Cl)O[C@@H]1CO2` was “inactive”; that for `CN(C)C(=O)c1ccc(-c2ccc3c(c2)[C@H]2[C@H](CCN2C(=O)c2ccc(F)cc2)[C@H](CO)N3C)cc1` was “inactive”.
Turning to `COCC(=O)Nc1ccc2c(c1)C(=O)N(C)[C@H]1CC[C@@H](CC(=O)NCc3ccccc3Cl)O[C@H]1CO2`, the result was inactive.
In the case of `C[C@H](O)C#Cc1ccc2c(c1)O[C@H](CN(C)C)[C@H](C)CN([C@@H](C)CO)S2(=O)=O`, the call was inactive.
The value for `CS(=O)(=O)N1CCN(c2ccc(NC(=O)c3ccc([N+](=O)[O-])o3)cc2)CC1` was “inactive”; that for `Cc1ccc([N+](=O)[O-])cc1NC(=O)CN(C(=O)c1ccccc1Cl)C1CCCCC1` was “inactive”; that for `O=C(Nc1nc(-c2ccncc2)cs1)C1COc2ccccc2O1` (centres undefined) was “inactive”.
The value for `CN(C)C(=O)c1ccc(-c2ccc3c(c2)[C@@H]2[C@@H](CCN2C(=O)c2ccc(F)cc2)[C@@H](CO)N3C)cc1` was “inactive”.
